We go through twelve compounds from PubChem BioAssay (NCATS).

Results filed as inconclusive are left out. Unmarked numbers belong to inactive results. Activity calls are given as the source filed them. Calls come from the whole dose curve; as a rule, active = well fitted curve in the direction sought with a large enough effect; inconclusive = small, poorly fitted or top-dose-only effect, or another doubt; inactive = no such curve, though single readings can be large; an effect the other way counts as inactive or inconclusive.

One assay relates to CRL-7250. Description: Cytotoxic Profiling of Annotated Libraries Using Quantitative High-Throughput Screening (AID 1296008). For max response: % is set by controls: 0 for no effect and ±100 for the full control effect. Note: nearly all actives have a fitted effect of over 60% in size. Note: potency is the fitted concentration of half-maximal effect. The settings on record: Five cell lines viability, CellTiter-Glo ATP luminescence, 48-72 h; max response: stronger effect = lower value. An outline of the steps:
(§1)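 Cells exposed to compounds for 48 or 72 hr at 37 degrees Celsius. Viability read as ATP-coupled luminescence with CellTiter-Glo after 10 min at room temperature.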

The test system of another assay is HEK293. The description is as above. The settings on record: Five cell lines viability, CellTiter-Glo ATP luminescence, 48-72 h; max response: stronger effect = lower value. The essentials: as §1
Assay [1] deals with HaCat. The assay is described as above. The note with it: Five cell lines viability, CellTiter-Glo ATP luminescence, 48-72 h; max response: stronger effect = lower value. The essentials:
as §1

A further assay has as its system KB-3-1. Described as above. The note with it: Five cell lines viability, CellTiter-Glo ATP luminescence, 48-72 h; max response: stronger effect = lower value. An outline of the steps: as §1
In general terms: Cellular ATP, detected with luciferase, serves as a proxy for viable cell number.

Assay [2] relates to NIH3T3. The description is as above. The settings on record: Five cell lines viability, CellTiter-Glo ATP luminescence, 48-72 h; max response: stronger effect = lower value. An outline of the steps: as §1
Assay [3] concerns HACAT. The assay can be described thus: qHTS assay to identify novel small-molecules to repurpose for Merkel cell carcinoma treatment (AID 1296009). Note: nearly all actives have a fitted effect of over 60% in size. The settings on record: MCC and control cell lines, CellTiter-Glo viability, 72 h; at 44.8 µM (top of the series) unless noted. The essentials: (§2)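 Cells were treated for 72 hr at 37 degree celsius with compounds in 8- or 11-point dose response. Viability was read by CellTiter-Glo luminescence, normalized to no-cell (cytotoxicity) and DMSO controls.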
A general note: qHTS replaces the single test concentration by a dilution series.

Assay [4] relates to NIH3T3. The description is as above. The note with it: MCC and control cell lines, CellTiter-Glo viability, 72 h; at 44.8 µM (top of the series) unless noted. An outline of the steps:
as §2

A further assay relates to C33A. Description: Primary qHTS to identify gynecologic anti-cancer compounds using libraries of approved drugs and bioactive compounds (AID 1345084). Note: % is set by controls: 0 for no effect and ±100 for the full control effect; nearly all actives have a fitted effect of over 55% in size. The note with it: Gynecologic cancer cell panel viability, ATPlite luminescence, 48 h; series mostly up to 57.5 µM. The essentials:
(§3)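 In this quantitative HTS, cell killing is estimated from loss of ATP-dependent luciferase light. Cells see five compound concentrations over a 48 h exposure.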

The next assay deals with CAOV3. The description is as above. The note with it: Gynecologic cancer cell panel viability, ATPlite luminescence, 48 h; series mostly up to 57.5 µM. The essentials:
as §3

In another assay the test system is CASKI. The description is as above. The note with it: Gynecologic cancer cell panel viability, ATPlite luminescence, 48 h; series mostly up to 57.5 µM. An outline of the steps: as §3
Another assay relates to Es-2. The assay is described as above. The settings on record: Gynecologic cancer cell panel viability, ATPlite luminescence, 48 h; series mostly up to 57.5 µM. The essentials: as §3
For the next assay, the system named is HeLa. The description is as above. The note with it: Gynecologic cancer cell panel viability, ATPlite luminescence, 48 h; series mostly up to 57.5 µM. An outline of the steps: as §3
The test system of another assay is Hek293T. The description is as above. The note with it: Gynecologic cancer cell panel viability, ATPlite luminescence, 48 h, control line for the selectivity index; series mostly up to 57.5 µM. The essentials: as §3
The subject of a further assay is JEG-3. The assay is described as above. The note with it: Gynecologic cancer cell panel viability, ATPlite luminescence, 48 h; series mostly up to 57.5 µM. The essentials: as §3
For another assay, the system named is OV90. The assay is described as above. The settings on record: Gynecologic cancer cell panel viability, ATPlite luminescence, 48 h; series mostly up to 57.5 µM. An outline of the steps:
as §3

Consider `COCc1c(O)c(C(=O)O)c(C)c2c1OC(=O)c1c(C)cc(O)c(CO)c1O2`, for which the max response was 0.001% in the assay on CRL-7250 and -3.82% with HEK293. Also, the outcome with HaCat [1], in the assay with KB-3-1, in the assay with NIH3T3 [2], with HACAT [3], in the assay on NIH3T3 [4] and with CASKI was inactive. For the same compound, the Potency result in the assay on C33A, with CAOV3, in the assay with Es-2, with HeLa, in the assay with Hek293T and in the assay with JEG-3 was “inactive” in each case. In the assay on OV90, the Potency result is “inactive”.
Regarding `Cn1cc(-c2c[nH]c3ncnc(N4CCOCC4)c23)cn1`, the max response with CRL-7250 was 0.569%; with HEK293, -23.9%. Further, the compound was called inactive in the assay with HaCat [1], with KB-3-1, in the assay on NIH3T3 [2], with HACAT [3], in the assay with NIH3T3 [4] and in the assay on CASKI. For the same compound, the Potency entry in the assay on C33A, in the assay on CAOV3, with Es-2, with HeLa, with Hek293T and with JEG-3 was “inactive” throughout. For the same compound, the Potency entry with OV90 is “inactive”.
Consider `C=C1C(=O)O[C@@H]2C[C@]3(C)[C@@H](CCC(C)=O)[C@@H]3C[C@H]12`, for which the max response with CRL-7250 was 4.44%; with HEK293, -12.9%; with KB-3-1, 2.7%. Also, the result in the assay with HaCat [1], with NIH3T3 [2], in the assay on HACAT [3], with NIH3T3 [4] and in the assay with CASKI was inactive. The Potency entry in the assay on C33A, in the assay on CAOV3, in the assay on Es-2, with HeLa, in the assay on Hek293T and in the assay with JEG-3 was “inactive” each time. The Potency result with OV90 is “inactive”.
In the case of `C=C1C(O)CCC2(C)CC3(OC)OC(=O)C(C)=C3CC12` (stereo not given), the call in the assay with CRL-7250, in the assay on HaCat [1], in the assay with NIH3T3 [2], in the assay on HACAT [3], in the assay on NIH3T3 [4] and in the assay on CASKI was inactive. For the same compound, the values for the max response with HEK293 and in the assay with KB-3-1 were 0.468% and 3.24%, respectively. Also, the Potency result with C33A, in the assay with CAOV3, in the assay on Es-2, in the assay on HeLa, with Hek293T and in the assay on JEG-3 was “inactive” throughout. The Potency entry in the assay on OV90 is “inactive”.
Regarding `C[C@H]1[C@H](C)C[C@@H](C(=O)O)C2CC[C@]3(C)C(=CC[C@@H]4[C@@]5(C)CC[C@H](O)C(C)(C)[C@@H]5CC[C@]43C)[C@@H]21` (stereo not given in full), the figures for the max response with CRL-7250 and in the assay with KB-3-1 were -4.25% and 8.63%, respectively. In addition, the Potency with HEK293 is 25.9 µM (active). Moreover, the compound was classed as inactive in the assay on HaCat [1], in the assay on NIH3T3 [2], in the assay on HACAT [3], in the assay on NIH3T3 [4] and in the assay on CASKI. The Potency result with C33A, with CAOV3, in the assay on Es-2, in the assay on HeLa, in the assay on Hek293T and with JEG-3 was “inactive” in each case. Further, the Potency result in the assay on OV90 is “inactive”.
As for `CN1CCN(C(=O)c2cc3cc(Cl)ccc3[nH]2)CC1`, the max response in the assay with CRL-7250 was -2.46%; in the assay with HEK293, -8.86%; in the assay on KB-3-1, -0.0663%. Also, the outcome with HaCat [1], in the assay with NIH3T3 [2], with HACAT [3], in the assay on NIH3T3 [4] and in the assay on CASKI was inactive. Besides, the Potency entry in the assay on C33A, with CAOV3, in the assay with Es-2, in the assay with HeLa, with Hek293T and with JEG-3 was “inactive” throughout. In addition, the Potency entry with OV90 was “inactive”.
With `CC[C@@H]1[C@H]2CCCCN3C(=O)C[C@H]([C@@H]4[C@H]1OC(=O)[C@H]4C)[C@@H]23`, the values for the max response with CRL-7250, in the assay with HEK293 and with KB-3-1 were -4.41%, -4.7% and -6.87%, respectively. In addition, the outcome in the assay with HaCat [1], with NIH3T3 [2], in the assay with HACAT [3], with NIH3T3 [4] and in the assay on CASKI was inactive. The Potency result in the assay with C33A, with CAOV3, in the assay with Es-2, in the assay with HeLa, with Hek293T and in the assay with JEG-3 was “inactive” throughout. The Potency result in the assay on OV90 is “inactive”.
In the case of `CC1CC(O)/C=C/C(O)/C=C\C(=O)O1` (stereo not given), the max response in the assay on CRL-7250 is 0.731%; in the assay with HEK293, -11.1%. Also, the compound was called inactive in the assay with HaCat [1], in the assay with KB-3-1, with NIH3T3 [2] and in the assay with CASKI. The outcome in the assay with HACAT [3] and in the assay with NIH3T3 [4] was “inactive [at 92 µM]” in each case. In addition, the Potency entry with C33A, with CAOV3, in the assay on Es-2, with HeLa, with Hek293T and in the assay on JEG-3 was “inactive” in each case. Besides, in the assay on OV90, the Potency result was “inactive”.
For the compound `CC(C)c1ccc2c(c1)CCC1[C@](C)(C(=O)O)CCC[C@]21C` (stereo not given in full), the result in the assay on CRL-7250, with HaCat [1], with NIH3T3 [2], with HACAT [3], in the assay with NIH3T3 [4] and with CASKI was inactive. Also, the max response in the assay with HEK293 was 2.37%; in the assay with KB-3-1, -0.955%. The Potency entry in the assay with C33A, with CAOV3, with Es-2, in the assay on HeLa, with Hek293T and in the assay on JEG-3 was “inactive” in each case. For the same compound, the Potency entry in the assay on OV90 was “inactive”.
Turning to `COc1cc(/C=C/C(=O)O[C@H]2[C@@H]3C=CO[C@@H](O[C@@H]4O[C@H](CO)[C@@H](O)[C@H](O)[C@H]4O)[C@@H]3[C@@]3(CO)O[C@@H]23)ccc1O`, the outcome in the assay with CRL-7250, with HaCat [1], in the assay on KB-3-1, in the assay with NIH3T3 [2] and with CASKI was inactive. In addition, in the assay on HEK293, the max response is 1.49%. For the same compound, the outcome in the assay on HACAT [3] and with NIH3T3 [4] was “inactive [at 17.4 µM]” in each case. The Potency entry in the assay with C33A, in the assay on CAOV3, with Es-2, with HeLa, in the assay on Hek293T and with JEG-3 was “inactive” each time. In addition, the Potency entry in the assay with OV90 is “inactive”.
In the case of `CC1=C(CO)C2(C)CCCC(C)(C)C2C(O)C1O` (stereo not given), the max response in the assay on CRL-7250 was -6.52%; in the assay on HEK293 it was -5.93%. Further, the compound was classed as inactive with HaCat [1], in the assay with KB-3-1, in the assay on NIH3T3 [2], in the assay with HACAT [3], with NIH3T3 [4] and with CASKI. Further, the Potency entry in the assay with C33A, with CAOV3, in the assay with Es-2, in the assay on HeLa, in the assay on Hek293T and in the assay with JEG-3 was “inactive” in each case. Besides, in the assay on OV90, the Potency entry was “inactive”.
For `Cc1ccc(C)c(S(=O)(=O)n2cnc3ccccc32)c1`, the max response with CRL-7250 was -12.1%; in the assay with HEK293, -10.9%. Moreover, the result in the assay with HaCat [1], in the assay on KB-3-1, in the assay on NIH3T3 [2], in the assay with HACAT [3], in the assay with NIH3T3 [4] and in the assay with CASKI was inactive. The Potency entry in the assay with C33A, in the assay with CAOV3, with Es-2, with HeLa, in the assay with Hek293T and with JEG-3 was “inactive” each time. Also, the Potency entry in the assay with OV90 is “inactive”.
